Potency and outcome data for 7 molecules are collected here from PubChem BioAssay (Tox21).

Inconclusive results are not listed. Calls of active or inactive are those of the source. Unless noted, calls come from the whole dose curve; as a rule, active = well fitted curve in the direction sought with a large enough effect in the repeat runs; inconclusive = weak or mixed curves; inactive = no such curve, though single readings can be large; an effect the other way counts as inactive or inconclusive.

The nature of test [1]: qHTS assay to identify small molecule antagonists of the thyroid receptor (TR) signaling pathway - cell viability counter screen (AID 743064). Note: nearly all actives have a fitted effect of over 50% in size. The procedure, abridged: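 CellTiter-Fluor readout, 30 min at 37 °C/5% CO2, following 23.5 h incubation of GH3.TRE-Luc cells with test compound and 1 nM T3 (final).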
A short description of test [2]: qHTS assay to identify small molecule antagonists of the thyroid receptor (TR) signaling pathway (AID 743065). Note: series mostly up to about 70 µM; nearly all actives have a fitted effect of over 55% in size. In outline: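 GH3.TRE-Luc rat pituitary cells carrying two TR response elements driving luciferase were plated for 4 h, given compound plus 1 nM T3 (final), and incubated 23.5 h at 37 C. ONE-Glo luminescence measured reporter inhibition; CellTiter-Fluor fluorescence tracked cytotoxicity.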

Test [3] has as its system thyroid hormone receptor (rat, GH3 cells). The experiment in a line: qHTS assay to identify small molecule agonists of the thyroid receptor (TR) signaling pathway (AID 743066; calls by dose curve).
Test [4] addresses Estrogen receptor (Homo sapiens) (UniProt P03372). Put plainly: qHTS assay to identify small molecule antagonists of the estrogen receptor alpha (ER-alpha) signaling pathway (AID 743069; active = well fitted curve in the direction sought with a large enough effect in the signal ratio in the repeat runs, not every such curve was filed as active; the % refers to the signal ratio). In outline: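 Estradiol-stimulated ER-alpha-UAS-bla HEK293 cells, 18 hr compound exposure at 37C. LiveBLAzer B/G substrate, 2 hr RT, fluorescence read.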
Background: Quantitative high-throughput screening tests each substance at several concentrations.

Test [5] is described as follows: qHTS assay to identify small molecule antagonists of the estrogen receptor alpha (ER-alpha) signaling pathway - cell viability counter screen (AID 743074; calls by dose curve;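 note: HEK293 cells carrying ER-alpha-UAS-bla reporter stimulated with 17beta-estradiol; nearly all actives have a fitted effect of over 45% in size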).
The target of test [6] is Estrogen receptor (Homo sapiens) (UniProt P03372). Put plainly: qHTS assay to identify small molecule agonists of the estrogen receptor alpha (ER-alpha) signaling pathway (AID 743075; calls by dose curve;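 note: HEK293 GripTite cells with ER-alpha and UAS-driven beta-lactamase reporter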).
Test [7] has the same target. The experiment in a line: qHTS assay to identify small molecule agonists of the estrogen receptor alpha (ER-alpha) signaling pathway using the BG1 cell line (AID 743079). Note: nearly all actives have a fitted effect of over 20% in size.
Test [8] is described as follows: qHTS assay to identify small molecule antagonists of the estrogen receptor alpha (ER-alpha) signaling pathway using the BG1 cell line (AID 743080; calls by dose curve;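 note: BG1 cells stimulated with 17beta-estradiol alongside compound; series mostly up to about 70 µM; nearly all actives have a fitted effect of over 25% in size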). In outline: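 Seeding, 24 h rest, compound transfer from DMSO, 17beta-estradiol addition, 21.5 h incubation, CellTiter-Fluor (30 min, 37 C), then ONE-Glo (30 min, room temperature): this sequence was run on BG1-Luc-4E2 reporter cells.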

The nature of test [9]: qHTS assay to identify small molecule antagonists of the estrogen receptor alpha (ER-alpha) signaling pathway using the BG1 cell line - cell viability counter screen (AID 743081).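 Note: compound given together with 17beta-estradiol as the ER stimulus; series mostly up to about 70 µM; nearly all actives have a fitted effect of over 45% in size.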
Test [10] addresses Aromatase (Homo sapiens) (UniProt P11511). The experiment in a line: qHTS assay to identify aromatase inhibitors (AID 743083). Note: series mostly up to about 70 µM; nearly all actives have a fitted effect of over 55% in size.
Test [11] in a line: qHTS assay to identify aromatase inhibitors - cell viability counter screen (AID 743084).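 Note: cells stimulated with testosterone during compound exposure; nearly all actives have a fitted effect of over 55% in size.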
In test [12] the target is Aryl hydrocarbon receptor (Homo sapiens) (UniProt P35869). Put plainly: qHTS assay to identify small molecule that activate the aryl hydrocarbon receptor (AhR) signaling pathway (AID 743085).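 For activation: HG2L7.5c1 human HepG2 liver cells with stably integrated DRE-driven firefly reporter; series mostly up to about 70 µM.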 Note: nearly all actives have a fitted effect of over 15% in size. Note: potency is the fitted concentration of half-maximal effect. The procedure, abridged:
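Stably transfected human liver carcinoma cells (HG2L7.5c1; 20 DRE-firefly luciferase) were incubated 5 h, dosed, and kept 24 h at 37C. Agonism was scored from increased luciferase luminescence.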

A short description of test [13]: qHTS assay to identify small molecule that activate the aryl hydrocarbon receptor (AhR) signaling pathway - cell viability counter screen (AID 743086).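 Note: HepG2 liver cells carrying the AhR DRE luciferase reporter; series mostly up to about 70 µM; nearly all actives have a fitted effect of over 45% in size.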 The procedure, abridged: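 HepG2-AhR-luc (HG2L7.5c1) cells, 4000/well, were preincubated 5 h at 37C, exposed to compound in qHTS format for 24 hr at 37C, then given CellTiter-Fluor for 30 min; viability was read as fluorescence in the reporter wells.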

The target of test [14] is Peroxisome proliferator-activated receptor gamma (Homo sapiens) (UniProt P37231). The experiment in a line: qHTS assay to identify small molecule agonists of the peroxisome proliferator-activated receptor gamma (PPARg) signaling pathway (AID 743094; active = well fitted activation curve with a large enough effect in the signal ratio in the repeat runs, not every such curve was filed as active; the % refers to the signal ratio). The procedure, abridged:
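Quantitative HTS agonist mode: stable HEK293H line with UAS-beta-lactamase reporter under PPARg control, 17 h compound exposure at 37C, fluorescence after 1 h FRET substrate loading at room temperature.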

The target is the same in test [15]. The experiment in a line: qHTS assay to identify small molecule antagonists of the peroxisome proliferator-activated receptor gamma (PPARg) signaling pathway (AID 743191; calls by dose curve; note: series mostly up to about 63 µM; nearly all actives have a fitted effect of over 30% in size). The procedure, abridged:
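GeneBLAzer PPARg UAS-bla HEK293H cells carrying a UAS-driven beta-lactamase reporter were plated at 3000 cells/well, preincubated 5 h at 37C, then given compound for 17 h at 37C; LiveBLAzer B/G FRET substrate was read after 1 h at room temperature.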

The nature of test [16]: qHTS assay to identify small molecule antagonists of the peroxisome proliferator-activated receptor gamma (PPARg) signaling pathway - cell viability counter screen (AID 743194). Note: nearly all actives have a fitted effect of over 55% in size. The procedure, abridged:
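PPARg-UAS-bla HEK293H cells were plated, rested 5 h at 37 C, then treated with compounds plus rosiglitazone (50 nM final) for 17 h at 37 C; viability was then read by CellTiter-Glo luminescence after 30 min at room temperature.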

The nature of test [17]: qHTS assay for small molecule agonists of the antioxidant response element (ARE) signaling pathway - cell viability counter screen (AID 743203; calls by dose curve; note: nearly all actives have a fitted effect of over 55% in size). In outline: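 Seeded at 2,000 cells/well, ARE-bla HepG2 cells were incubated 5 hrs before compound addition. After 16 hrs of treatment at 37C with 5% CO2, CellTiter-Glo reagent was added and luminescence read 30 min later.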
Test [18] is described as follows: qHTS assay for small molecule activators of the heat shock response signaling pathway - cell viability counter screen (AID 743209). Note: nearly all actives have a fitted effect of over 50% in size. In outline:
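First, HSE-bla HeLa cells were seeded at 1500 cells/well and kept overnight at 37 C. Next, compounds were pinned in and incubated 5 h. After the FRET substrate step, CellTiter-Glo was added and luminescence read 30 min later.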

Test [19] can be described thus: qHTS assay for small molecule agonists of the antioxidant response element (ARE) signaling pathway (AID 743202; active = well fitted activation curve with a large enough effect in the signal ratio in the repeat runs, not every such curve was filed as active; the % refers to the signal ratio). In outline: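 Compounds delivered in DMSO to ARE-bla HepG2 cells (2,000 cells/well, pre-incubated 5 h) and left 16 h at 37 C. LiveBLAzer B/G FRET substrate then added for 2 h at RT before fluorescence reading.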
The nature of test [20]: qHTS assay for small molecule activators of the heat shock response signaling pathway (AID 743210; active = well fitted activation curve with a large enough effect in the signal ratio in the repeat runs, with a control signal flat, not every such curve was filed as active; the % refers to the signal ratio;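 note: HeLa cells with beta-lactamase reporter driven by heat shock elements; series mostly up to about 63 µM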). The procedure, abridged:
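Reporter gene assay: HeLa cells stably bearing an HSE-bla construct, compound treatment 5 h at 37 C, LiveBLAzer substrate 2.5 h at RT, fluorescence intensity.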

Peroxisome proliferator-activated receptor gamma (Homo sapiens), sequence (P37231 whole entry, looked up): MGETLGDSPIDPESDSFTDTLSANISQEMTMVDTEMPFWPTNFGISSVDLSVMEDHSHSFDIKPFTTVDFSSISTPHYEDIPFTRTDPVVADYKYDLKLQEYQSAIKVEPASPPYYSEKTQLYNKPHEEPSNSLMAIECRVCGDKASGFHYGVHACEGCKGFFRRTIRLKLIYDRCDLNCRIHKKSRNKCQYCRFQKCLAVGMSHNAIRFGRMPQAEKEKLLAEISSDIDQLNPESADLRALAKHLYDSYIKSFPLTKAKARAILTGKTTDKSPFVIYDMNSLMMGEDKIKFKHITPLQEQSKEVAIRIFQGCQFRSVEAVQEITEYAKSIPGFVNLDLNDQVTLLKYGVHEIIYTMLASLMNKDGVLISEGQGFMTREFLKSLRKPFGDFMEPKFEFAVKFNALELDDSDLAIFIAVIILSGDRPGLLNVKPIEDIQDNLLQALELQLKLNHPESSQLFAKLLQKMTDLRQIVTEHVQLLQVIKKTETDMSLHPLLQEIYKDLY
Estrogen receptor (Homo sapiens), sequence (P03372 whole entry, looked up): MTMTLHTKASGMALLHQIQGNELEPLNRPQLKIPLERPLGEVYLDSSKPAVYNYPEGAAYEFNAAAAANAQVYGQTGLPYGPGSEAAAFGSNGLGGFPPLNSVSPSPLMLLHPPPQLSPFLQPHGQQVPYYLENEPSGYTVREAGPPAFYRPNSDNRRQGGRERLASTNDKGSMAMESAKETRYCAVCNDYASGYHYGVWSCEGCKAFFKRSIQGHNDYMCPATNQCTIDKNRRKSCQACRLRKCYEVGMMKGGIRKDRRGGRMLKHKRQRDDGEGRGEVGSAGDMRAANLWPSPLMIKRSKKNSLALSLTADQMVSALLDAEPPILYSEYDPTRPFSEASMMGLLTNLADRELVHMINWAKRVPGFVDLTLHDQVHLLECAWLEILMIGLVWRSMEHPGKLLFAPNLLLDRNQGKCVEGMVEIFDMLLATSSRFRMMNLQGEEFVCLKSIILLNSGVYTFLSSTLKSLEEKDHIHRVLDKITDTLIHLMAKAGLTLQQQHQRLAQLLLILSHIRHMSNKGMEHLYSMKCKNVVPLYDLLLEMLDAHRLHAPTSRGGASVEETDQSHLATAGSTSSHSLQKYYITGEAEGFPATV
Aryl hydrocarbon receptor (Homo sapiens), sequence (P35869 whole entry, looked up): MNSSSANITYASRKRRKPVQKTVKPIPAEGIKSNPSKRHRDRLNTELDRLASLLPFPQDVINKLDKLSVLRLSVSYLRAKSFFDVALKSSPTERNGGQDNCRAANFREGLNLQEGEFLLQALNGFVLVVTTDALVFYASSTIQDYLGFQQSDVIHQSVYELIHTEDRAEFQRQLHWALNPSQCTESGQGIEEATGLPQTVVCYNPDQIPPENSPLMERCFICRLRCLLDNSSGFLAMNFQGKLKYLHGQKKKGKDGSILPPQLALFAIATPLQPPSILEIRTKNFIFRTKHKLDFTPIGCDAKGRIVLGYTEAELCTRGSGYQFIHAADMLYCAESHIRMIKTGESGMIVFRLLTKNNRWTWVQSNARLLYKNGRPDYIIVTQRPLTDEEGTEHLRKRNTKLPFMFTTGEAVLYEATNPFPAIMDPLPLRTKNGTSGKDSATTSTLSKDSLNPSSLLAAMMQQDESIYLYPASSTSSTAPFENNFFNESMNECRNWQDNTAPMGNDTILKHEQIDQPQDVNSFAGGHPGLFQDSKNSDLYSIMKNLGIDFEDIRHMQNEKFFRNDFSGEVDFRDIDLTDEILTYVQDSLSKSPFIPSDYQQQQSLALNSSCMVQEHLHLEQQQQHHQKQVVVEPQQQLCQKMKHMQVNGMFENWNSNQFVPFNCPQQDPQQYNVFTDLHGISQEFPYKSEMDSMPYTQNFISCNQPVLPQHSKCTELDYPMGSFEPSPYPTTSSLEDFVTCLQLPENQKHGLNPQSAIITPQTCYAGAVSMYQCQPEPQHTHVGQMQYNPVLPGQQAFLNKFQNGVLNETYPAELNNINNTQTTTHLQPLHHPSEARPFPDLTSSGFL
Aromatase (Homo sapiens), sequence (P11511 whole entry, looked up): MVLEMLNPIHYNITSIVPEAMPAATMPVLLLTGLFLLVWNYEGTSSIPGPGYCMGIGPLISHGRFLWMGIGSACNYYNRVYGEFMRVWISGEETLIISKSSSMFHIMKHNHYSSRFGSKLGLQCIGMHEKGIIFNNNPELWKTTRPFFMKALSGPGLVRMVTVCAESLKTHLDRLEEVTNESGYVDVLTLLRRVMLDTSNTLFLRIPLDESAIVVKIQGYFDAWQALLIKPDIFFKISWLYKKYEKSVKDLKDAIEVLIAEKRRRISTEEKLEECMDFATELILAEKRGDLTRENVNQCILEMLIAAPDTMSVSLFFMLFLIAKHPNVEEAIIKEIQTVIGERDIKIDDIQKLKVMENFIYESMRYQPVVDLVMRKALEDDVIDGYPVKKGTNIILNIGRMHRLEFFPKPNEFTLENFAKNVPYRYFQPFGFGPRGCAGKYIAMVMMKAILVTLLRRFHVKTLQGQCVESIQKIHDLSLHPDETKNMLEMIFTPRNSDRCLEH

Turning to `COC(=O)CCCCCCCC(=O)OC`, the Potency entry in [1], in test [2], in test [7], in [8], in [10] and in [11] was “inactive” throughout. Moreover, the Potency entry in test [12], in [13] and in [15] was “inactive” in each case. The molecule was classed as inactive in test [3], in test [4], in test [5], in test [6], in test [9] and in test [14]. Besides, the outcome in [16], in [17] and in test [18] was inactive.

Regarding `CN1C(C)(C)CCCC1(C)C`, the Potency entry in test [1], in test [2], in test [7], in [8], in test [10] and in [11] was “inactive” throughout. Moreover, the Potency entry in test [12], in test [13], in test [15] and in test [19] was “inactive” throughout. Moreover, the outcome in [3], in test [4], in test [5], in [6], in test [9] and in test [14] was inactive. Also, the molecule was called inactive in [16], in [17] and in [18].

`NNc1nnc(NN)c2ccccc12`: the Potency entry in [1], in test [2], in test [7], in [8], in [10] and in [11] was “inactive” each time. The Potency result in test [13], in [15] and in test [19] was “inactive” each time. In addition, the outcome in test [3], in test [4], in [5], in test [6], in [9] and in [14] was inactive. In addition, the outcome in test [16], in [17], in [18] and in test [20] was inactive. In addition, the Potency in [12] is 29.8 µM (active).

As for `CCCCC(CC)COCCO` (configuration not stated), the Potency result in test [1], in test [2], in test [7], in test [8], in [10] and in test [11] was “inactive” throughout. For the same molecule, the Potency result in [12], in test [13], in [15] and in test [19] was “inactive” throughout. In addition, the molecule was classed as inactive in [3], in test [4], in [5], in [6], in test [9] and in test [14]. The outcome in [16], in [17], in test [18] and in test [20] was inactive.

In the case of `Cc1nc2n(c(=O)c1CCN1CCC(c3noc4cc(F)ccc34)CC1)CCC[C@H]2O`, the Potency result in test [1], in test [2], in test [7], in [8], in test [10] and in [11] was “inactive” in each case. The Potency entry in [12], in test [13], in [15] and in test [19] was “inactive” in each case. Also, the result in test [3], in test [4], in [5], in [6], in [9] and in [14] was inactive. Besides, the molecule was called inactive in test [16], in test [17], in [18] and in [20].

In the case of `NS(=O)(=O)c1ccc(NC(=O)CCC(=O)O)cc1`, the Potency result in [1], in test [2], in test [7], in [8], in test [10] and in [11] was “inactive” each time. For the same molecule, the Potency entry in test [12], in [13] and in test [19] was “inactive” throughout. Also, the molecule was called inactive in [3], in test [4], in test [5], in test [6], in test [9] and in test [14]. The call in test [17] and in [18] was inactive.

For `CC(C)(C)NC(N)=O`, the Potency result in test [1], in [2], in [7], in test [8], in test [10] and in [11] was “inactive” throughout. The Potency result in [12], in test [13] and in test [15] was “inactive” throughout. In addition, the call in test [3], in test [4], in test [5], in [6], in test [9] and in test [14] was inactive. Also, the molecule was called inactive in test [16], in test [17] and in test [18].
